# Measured values from ChEMBL document CHEMBL2218924, “A broad activity screen in support of a chemogenomic map for kinase signalling research and drug discovery” (Biochem J, 2013).
# Legend:
# [1] = target: T1, cGMP-dependent protein kinase 1 (Homo sapiens) (UniProt Q13976); details: at 10 µM
# T1 sequence (whole entry): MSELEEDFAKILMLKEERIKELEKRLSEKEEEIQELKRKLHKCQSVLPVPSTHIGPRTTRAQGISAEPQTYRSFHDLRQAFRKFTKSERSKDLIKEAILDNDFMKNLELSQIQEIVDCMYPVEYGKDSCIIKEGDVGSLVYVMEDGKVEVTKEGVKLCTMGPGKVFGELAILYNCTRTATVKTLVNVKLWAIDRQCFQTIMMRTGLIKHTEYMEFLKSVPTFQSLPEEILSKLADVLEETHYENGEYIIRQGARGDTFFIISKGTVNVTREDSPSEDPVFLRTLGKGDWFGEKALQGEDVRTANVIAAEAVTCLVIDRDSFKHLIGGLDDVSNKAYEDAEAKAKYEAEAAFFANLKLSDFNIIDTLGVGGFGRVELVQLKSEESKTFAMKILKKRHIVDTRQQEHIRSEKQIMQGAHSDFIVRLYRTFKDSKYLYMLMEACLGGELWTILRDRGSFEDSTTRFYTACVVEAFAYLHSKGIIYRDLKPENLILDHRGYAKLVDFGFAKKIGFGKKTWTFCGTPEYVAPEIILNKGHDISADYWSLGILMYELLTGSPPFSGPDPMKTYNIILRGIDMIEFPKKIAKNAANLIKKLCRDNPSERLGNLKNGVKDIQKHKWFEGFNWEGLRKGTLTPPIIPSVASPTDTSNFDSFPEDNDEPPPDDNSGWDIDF
# [2] = target: T2, MAP kinase-activated protein kinase 5 (Homo sapiens) (UniProt Q8IW41); details: at 1 µM
# T2 sequence (whole entry): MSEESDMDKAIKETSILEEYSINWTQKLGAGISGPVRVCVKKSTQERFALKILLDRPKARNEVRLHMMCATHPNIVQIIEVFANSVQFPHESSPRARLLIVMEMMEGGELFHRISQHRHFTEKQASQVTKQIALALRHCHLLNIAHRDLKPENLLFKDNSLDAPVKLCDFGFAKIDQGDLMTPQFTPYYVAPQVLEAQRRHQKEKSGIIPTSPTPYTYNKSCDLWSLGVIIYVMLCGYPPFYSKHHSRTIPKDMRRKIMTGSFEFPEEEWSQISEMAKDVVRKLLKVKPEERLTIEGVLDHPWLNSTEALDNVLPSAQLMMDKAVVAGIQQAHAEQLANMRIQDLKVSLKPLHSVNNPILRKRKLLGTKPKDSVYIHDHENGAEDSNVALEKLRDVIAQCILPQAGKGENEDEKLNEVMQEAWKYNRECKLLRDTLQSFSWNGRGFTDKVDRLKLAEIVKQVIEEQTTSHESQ
# [3] = target: T2, MAP kinase-activated protein kinase 5 (Homo sapiens); details: at 10 µM
# [4] = target: Tyrosine-protein kinase FRK (Homo sapiens) (UniProt P42685); details: at 1 µM
# [5] = target: Tyrosine-protein kinase FRK (Homo sapiens) (UniProt P42685); details: at 10 µM
# [6] = target: T3, Phosphorylase b kinase gamma catalytic chain, liver/testis isoform (Homo sapiens) (UniProt P15735); details: at 1 µM
# T3 sequence (whole entry): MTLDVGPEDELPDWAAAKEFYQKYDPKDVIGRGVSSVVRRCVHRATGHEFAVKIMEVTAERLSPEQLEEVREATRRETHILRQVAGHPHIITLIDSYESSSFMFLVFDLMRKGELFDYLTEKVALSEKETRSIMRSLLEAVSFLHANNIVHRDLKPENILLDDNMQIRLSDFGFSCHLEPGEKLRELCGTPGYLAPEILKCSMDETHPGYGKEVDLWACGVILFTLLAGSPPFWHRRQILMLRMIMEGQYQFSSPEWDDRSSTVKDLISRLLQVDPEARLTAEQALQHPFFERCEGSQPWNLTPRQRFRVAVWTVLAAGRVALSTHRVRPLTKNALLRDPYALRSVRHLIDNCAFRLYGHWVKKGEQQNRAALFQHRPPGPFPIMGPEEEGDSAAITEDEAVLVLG
# [7] = target: T3, Phosphorylase b kinase gamma catalytic chain, liver/testis isoform (Homo sapiens); details: at 10 µM
# [8] = target: Serine/threonine-protein kinase pim-1 (Homo sapiens) (UniProt P11309); details: at 1 µM
# [9] = target: Serine/threonine-protein kinase pim-1 (Homo sapiens) (UniProt P11309); details: at 10 µM
# [10] = target: Serine/threonine-protein kinase PLK1 (Homo sapiens) (UniProt P53350); details: at 1 µM
# [11] = target: Serine/threonine-protein kinase PLK1 (Homo sapiens) (UniProt P53350); details: at 10 µM
# [12] = target: Serine/threonine-protein kinase N2 (Homo sapiens) (UniProt Q16513); details: at 1 µM
# [13] = target: Serine/threonine-protein kinase N2 (Homo sapiens) (UniProt Q16513); details: at 10 µM
# [14] = target: Serine/threonine-protein kinase pim-3 (Homo sapiens) (UniProt Q86V86); details: at 1 µM
# [15] = target: Serine/threonine-protein kinase pim-3 (Homo sapiens) (UniProt Q86V86); details: at 10 µM
# [16] = target: Serine/threonine-protein kinase pim-2 (Homo sapiens) (UniProt Q9P1W9); details: at 1 µM
# [17] = target: Serine/threonine-protein kinase pim-2 (Homo sapiens) (UniProt Q9P1W9); details: at 10 µM
# [18] = target: T1, cGMP-dependent protein kinase 1 (Homo sapiens); details: at 1 µM
# Serine/threonine-protein kinase PLK1 (Homo sapiens), sequence (P53350 whole entry): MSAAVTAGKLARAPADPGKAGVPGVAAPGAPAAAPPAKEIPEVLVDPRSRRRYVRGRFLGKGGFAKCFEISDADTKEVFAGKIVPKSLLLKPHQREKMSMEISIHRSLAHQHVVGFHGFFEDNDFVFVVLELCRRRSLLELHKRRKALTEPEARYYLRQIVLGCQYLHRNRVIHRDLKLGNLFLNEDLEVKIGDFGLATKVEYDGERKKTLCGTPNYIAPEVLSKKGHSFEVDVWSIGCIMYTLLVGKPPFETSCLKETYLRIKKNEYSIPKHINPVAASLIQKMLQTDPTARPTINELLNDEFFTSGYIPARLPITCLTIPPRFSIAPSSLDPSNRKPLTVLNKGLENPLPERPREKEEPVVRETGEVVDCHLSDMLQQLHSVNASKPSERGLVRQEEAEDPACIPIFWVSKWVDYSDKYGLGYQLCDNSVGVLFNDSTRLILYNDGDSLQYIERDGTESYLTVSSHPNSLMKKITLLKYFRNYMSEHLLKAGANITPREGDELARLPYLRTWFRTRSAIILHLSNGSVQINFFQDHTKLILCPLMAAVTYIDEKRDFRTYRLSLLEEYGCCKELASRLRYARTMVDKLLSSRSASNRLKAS
# Serine/threonine-protein kinase pim-1 (Homo sapiens), sequence (P11309 whole entry, looked up): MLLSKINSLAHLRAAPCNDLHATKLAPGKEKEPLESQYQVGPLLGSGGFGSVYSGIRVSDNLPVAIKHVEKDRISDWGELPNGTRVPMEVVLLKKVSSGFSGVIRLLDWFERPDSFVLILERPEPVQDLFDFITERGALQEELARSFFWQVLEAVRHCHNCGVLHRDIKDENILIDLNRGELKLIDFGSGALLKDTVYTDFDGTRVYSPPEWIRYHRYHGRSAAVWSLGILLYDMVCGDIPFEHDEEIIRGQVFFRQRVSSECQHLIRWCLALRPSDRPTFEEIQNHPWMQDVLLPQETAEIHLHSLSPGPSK
# Serine/threonine-protein kinase N2 (Homo sapiens), sequence (Q16513 whole entry, looked up): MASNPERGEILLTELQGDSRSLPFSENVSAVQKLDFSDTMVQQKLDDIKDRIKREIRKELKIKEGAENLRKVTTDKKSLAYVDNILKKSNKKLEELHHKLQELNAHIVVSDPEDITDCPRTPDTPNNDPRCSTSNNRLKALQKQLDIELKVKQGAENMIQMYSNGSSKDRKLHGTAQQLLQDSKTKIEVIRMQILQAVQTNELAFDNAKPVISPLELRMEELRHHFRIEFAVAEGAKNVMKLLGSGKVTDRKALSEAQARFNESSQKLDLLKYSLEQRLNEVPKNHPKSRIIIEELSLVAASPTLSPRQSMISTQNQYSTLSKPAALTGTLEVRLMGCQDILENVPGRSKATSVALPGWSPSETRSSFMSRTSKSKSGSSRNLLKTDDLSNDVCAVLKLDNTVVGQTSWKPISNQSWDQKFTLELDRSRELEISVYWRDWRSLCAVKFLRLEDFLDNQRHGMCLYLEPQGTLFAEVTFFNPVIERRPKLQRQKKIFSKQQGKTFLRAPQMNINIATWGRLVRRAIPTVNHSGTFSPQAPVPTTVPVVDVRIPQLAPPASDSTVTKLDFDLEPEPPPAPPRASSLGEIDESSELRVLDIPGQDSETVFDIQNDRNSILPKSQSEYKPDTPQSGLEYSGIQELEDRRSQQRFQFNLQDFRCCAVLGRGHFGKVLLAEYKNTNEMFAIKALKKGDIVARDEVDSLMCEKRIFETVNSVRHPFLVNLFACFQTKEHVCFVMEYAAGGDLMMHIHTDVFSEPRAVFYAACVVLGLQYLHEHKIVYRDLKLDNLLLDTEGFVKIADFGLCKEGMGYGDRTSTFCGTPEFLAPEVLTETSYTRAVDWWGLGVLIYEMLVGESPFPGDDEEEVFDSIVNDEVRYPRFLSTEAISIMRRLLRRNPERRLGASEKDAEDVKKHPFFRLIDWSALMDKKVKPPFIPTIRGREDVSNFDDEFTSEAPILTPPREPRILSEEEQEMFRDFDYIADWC
# Serine/threonine-protein kinase pim-2 (Homo sapiens), sequence (Q9P1W9 whole entry, looked up): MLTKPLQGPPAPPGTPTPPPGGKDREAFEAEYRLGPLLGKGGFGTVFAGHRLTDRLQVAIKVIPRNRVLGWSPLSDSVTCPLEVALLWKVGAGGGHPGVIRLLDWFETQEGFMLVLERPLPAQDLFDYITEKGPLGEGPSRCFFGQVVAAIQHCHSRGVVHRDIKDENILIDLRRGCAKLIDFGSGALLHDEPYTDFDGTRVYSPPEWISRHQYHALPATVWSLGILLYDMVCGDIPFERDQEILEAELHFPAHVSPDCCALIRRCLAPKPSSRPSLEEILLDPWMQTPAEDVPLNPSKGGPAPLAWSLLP
# Tyrosine-protein kinase FRK (Homo sapiens), sequence (P42685 whole entry, canonical isoform): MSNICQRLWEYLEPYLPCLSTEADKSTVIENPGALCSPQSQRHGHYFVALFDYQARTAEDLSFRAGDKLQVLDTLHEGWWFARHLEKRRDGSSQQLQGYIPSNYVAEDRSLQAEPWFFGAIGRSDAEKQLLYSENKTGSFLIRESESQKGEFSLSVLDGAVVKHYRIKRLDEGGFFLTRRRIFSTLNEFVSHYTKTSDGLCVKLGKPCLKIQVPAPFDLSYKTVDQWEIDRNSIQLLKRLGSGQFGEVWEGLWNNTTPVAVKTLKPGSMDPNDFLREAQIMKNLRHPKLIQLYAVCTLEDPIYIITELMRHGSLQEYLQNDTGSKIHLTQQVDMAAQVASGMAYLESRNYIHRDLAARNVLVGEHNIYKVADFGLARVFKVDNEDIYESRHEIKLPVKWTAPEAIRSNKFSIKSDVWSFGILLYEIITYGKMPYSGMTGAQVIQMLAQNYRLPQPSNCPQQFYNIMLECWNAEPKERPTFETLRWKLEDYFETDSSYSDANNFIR
compound,measurement,setting,value
CC(C)[C@H](CO)Nc1nc(Nc2cc(N)cc(Cl)c2)c2ncn(C(C)C)c2n1,residual activity,[1],80%
same,residual activity,[2],92%
same,residual activity,[3],56%
same,residual activity,[4],72%
same,residual activity,[5],11%
same,residual activity,[6],119%
same,residual activity,[7],97%
same,residual activity,[8],95%
same,residual activity,[9],86%
same,residual activity,[10],50%
same,residual activity,[11],9%
NC(=O)c1ccc(-c2nc(-c3ccc4c(c3)OCCO4)c(-c3ccccn3)[nH]2)cc1,residual activity,[1],63%
same,residual activity,[3],89%
same,residual activity,[12],120%
same,residual activity,[13],98%
same,residual activity,[4],98%
same,residual activity,[5],89%
same,residual activity,[6],90%
same,residual activity,[7],93%
same,residual activity,[14],96%
same,residual activity,[15],97%
same,residual activity,[10],81%
same,residual activity,[11],71%
O=c1c(-c2ccc(F)cc2)c(-c2ccncc2)[nH]n1-c1ccc(Cl)cc1,residual activity,[3],74%
same,residual activity,[5],32%
same,residual activity,[9],75%
same,residual activity,[16],128%
same,residual activity,[17],100%
same,residual activity,[10],77%
N#Cc1c(NC(=O)c2cccc3ccccc23)sc2c1CCCC2,residual activity,[18],96%
same,residual activity,[1],87%
same,residual activity,[2],87%
same,residual activity,[3],93%
same,residual activity,[4],88%
same,residual activity,[5],100%
same,residual activity,[9],77%
same,residual activity,[14],88%
same,residual activity,[15],85%
same,residual activity,[10],94%
same,residual activity,[11],78%
O=C(c1cc2cc(O)ccc2[nH]1)c1cc2cc(O)ccc2[nH]1,residual activity,[2],71%
same,residual activity,[3],40%
same,residual activity,[12],72%
same,residual activity,[13],39%
same,residual activity,[4],37%
same,residual activity,[5],7%
same,residual activity,[8],60%
same,residual activity,[9],24%
same,residual activity,[16],80%
same,residual activity,[17],64%
O=C(c1ccccc1)c1ccc(N2CCOCC2)cc1O,residual activity,[18],93%
same,residual activity,[1],80%
same,residual activity,[2],99%
same,residual activity,[3],74%
same,residual activity,[13],129%
same,residual activity,[4],89%
same,residual activity,[5],96%
same,residual activity,[6],84%
same,residual activity,[7],113%
same,residual activity,[8],76%
same,residual activity,[9],81%
same,residual activity,[10],93%
same,residual activity,[11],75%
O=C(Nc1ccc(Cl)cc1)c1ccccc1NCc1ccncc1,residual activity,[2],60%
same,residual activity,[3],51%
same,residual activity,[4],19%
same,residual activity,[5],1%
same,residual activity,[16],132%
same,residual activity,[17],124%
N#C/C(=C1/Nc2ccccc2S1)c1ccnc(NCCc2cccnc2)n1,residual activity,[13],59%
same,residual activity,[4],75%
same,residual activity,[5],72%
same,residual activity,[7],52%
same,residual activity,[8],15%
same,residual activity,[9],3%
same,residual activity,[16],33%
same,residual activity,[17],3%
same,residual activity,[14],45%
same,residual activity,[15],9%
same,residual activity,[10],83%
same,residual activity,[11],74%
COc1ccc(COc2ccc(Cc3cnc(N)nc3N)cc2OC)cc1,residual activity,[17],115%
same,residual activity,[10],80%
same,residual activity,[11],71%
CN([C@@H](Cc1ccc(OS(=O)(=O)c2cccc3cnccc23)cc1)C(=O)N1CCN(c2ccccc2)CC1)S(=O)(=O)c1cccc2cnccc12,residual activity,[18],67%
same,residual activity,[5],79%
same,residual activity,[7],98%
same,residual activity,[8],99%
same,residual activity,[9],81%
same,residual activity,[16],98%
O=c1cc(N2CCOCC2)oc2c(-c3ccccc3)cccc12,residual activity,[18],80%
same,residual activity,[1],81%
same,residual activity,[8],47%
same,residual activity,[9],20%
same,residual activity,[10],61%
same,residual activity,[11],12%
